Laboratory results as given in PubChem BioAssay (NCATS).
Where “and” joins values, the source holds several entries; their conditions need not be identical. Equal entries are not always repeated. Results filed as inconclusive are left out. Calls of active or inactive are those of the source. Unless noted, calls come from the whole dose curve; as a rule, active = well fitted curve in the direction sought with a large enough effect; inconclusive = small, poorly fitted or top-dose-only effect, or another doubt; inactive = no such curve, though single readings can be large; an effect the other way counts as inactive or inconclusive.

Tests used:
[1] = qHTS Assay for Lipid Storage Modulators (AID 1519; calls by dose curve; for activity change, negative = inhibition: % is set by controls: 0 for no effect and ±100 for the full control effect); settings: Drosophila S3 cells, BODIPY lipid droplet/cell ratio, laser cytometry, cells loaded with oleic acid
Procedure, shortened: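 Cells seeded at 5,000 per well were treated with compounds over a concentration series and loaded with oleic acid (400 uM, as added). Lipid droplet fluorescence (488 nm excitation, 500-530 nm channel) was read by laser-scanning cytometry and normalized to 20 uM Triacsin C.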

[2] = target: DNA repair nuclease/redox regulator APEX1 (Homo sapiens) (UniProt P27695); assay: qHTS Validation Assay for Inhibitors of the Human Apurinic/apyrimidinic Endonuclease 1 (APE1) (AID 1705;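 note: TAMRA fluorescence gain over two minutes as APE1 cuts a quenched THF abasic duplex; % is set by controls: 0 for no effect and ±100 for the full control effect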); settings: purified APE1 endonuclease activity, fluorescence, titration; series mostly up to 57.1 µM
Procedure, shortened: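 qHTS, 1536-well. APE1 + cpd 15 min RT → 50 nM TAMRA/BHQ-2 THF-abasic dsDNA substrate → kinetic fluorescence, 3 reads/60 s; delta(read3−read1) = reaction progress. No-enzyme buffer = negative control.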

[3] = Counterscreen for APE1 Inhibitors: Fluorescent Dye Displacement Validation Assay (AID 1707); settings: fluorescent dye displacement from DNA; series mostly up to 57.1 µM;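 note: plate controls were ThO with dsDNA and no compound for no effect and ThO without dsDNA for full effect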
Procedure, shortened: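 Thiazole Orange displacement from dsDNA: 250 nM ThO with 50 nM TAMRA-labelled abasic-site (tetrahydrofuran) duplex in 50 mM Tris-HCl pH7.5, 50mM NaCl, 2 mM MgCl2, 0.01% Tween-20. Loss of endpoint fluorescence (ex 480 nm, em 540 nm) flags DNA binders.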

[4] = target: Endonuclease 4 (Escherichia coli (strain K12)) (UniProt P0A6C1); assay: Counterscreen for APE1 Inhibitors: qHTS Validation Assay for Inhibitors of Endonuclease IV (AID 1708); note: % is set by controls: 0 for no effect and ±100 for the full control effect; settings: E. coli endonuclease IV, DNA cleavage fluorescence; series mostly up to 57.1 µM
Procedure, shortened: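 Enzymatic AP-site incision assay using a double-stranded THF substrate labelled with TAMRA and BHQ-2; released fluorescence signals activity. Enzyme 2 nM, substrate 50 nM, 15 min compound preincubation.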

[5] = qHTS for differential inhibitors of proliferation of Plasmodium falciparum line 7G8 (AID 1815); settings: Plasmodium falciparum 7G8 proliferation inhibition; series mostly up to 28.7 µM;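 note: parasite growth measured after three days of incubation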; note: potency is the fitted concentration of half-maximal effect;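 for activity change, negative = inhibition: plate controls were vehicle wells for no effect and reference inhibitor wells for full effect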
[6] = qHTS for differential inhibitors of proliferation of Plasmodium falciparum line GB4 (AID 1816); settings: Potency: Plasmodium falciparum GB4 proliferation inhibition; series mostly up to 28.7 µM;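 note: parasite growth measured after 72 h incubation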; note: potency is the fitted concentration of half-maximal effect;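 for activity change, negative = inhibition: 0% = vehicle DMSO and -100% = reference inhibitor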
[7] = qHTS for differential inhibitors of proliferation of Plasmodium falciparum line 3D7 (AID 1876); note: potency is the fitted concentration of half-maximal effect; settings: P. falciparum 3D7 proliferation inhibition; series mostly up to 28.7 µM
[8] = target: Alpha-galactosidase A (Homo sapiens) (UniProt P06280); assay: Counterscreen for Glucocerebrosidase Inhibitors: qHTS Assay for Human alpha-Galactosidase at pH 4.5 (AID 992); settings: purified enzyme, fluorogenic substrate; series mostly up to 76.9 µM; note: 0% is about no effect
Procedure, shortened: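 Enzyme at 2 nM final was combined with compound (0.7 nM to 77 uM) and 80 uM 4-methylumbelliferyl alpha-D-galactopyranoside in 50 mM citric acid, 0.005% Tween-20, pH 4.5. After 20 min at room temperature, fluorescence was read (Ex 365/Em 440 nm); AC50 came from Hill fits.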

[9] = target: alpha-glucosidase (Oryza sativa, rice) (UniProt Q653V4); assay: Counterscreen for Glucocerebrosidase Inhibitors: qHTS Assay for Rice alpha-Glucosidase at pH 5.0 (AID 997); settings: rice alpha-glucosidase enzyme activity; series mostly up to 76.9 µM;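 note: 0% = full activity with enzyme and -100% = basal without enzyme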
Procedure, shortened: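 Rice alpha-glucosidase (4 nM final) with 400 uM 4-methylumbelliferyl-alpha-D-glucopyranoside in citrate buffer pH 5.0, 20 min at room temperature, stopped at pH 10; fluorescence 365/440 nm, compounds 0.7 nM–77 uM, AC50 from Hill fits.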

[10] = measured here: cell count channel max response
[11] = measured here: lipid channel max response

Sequence of DNA repair nuclease/redox regulator APEX1 (Homo sapiens) (P27695 whole entry, looked up): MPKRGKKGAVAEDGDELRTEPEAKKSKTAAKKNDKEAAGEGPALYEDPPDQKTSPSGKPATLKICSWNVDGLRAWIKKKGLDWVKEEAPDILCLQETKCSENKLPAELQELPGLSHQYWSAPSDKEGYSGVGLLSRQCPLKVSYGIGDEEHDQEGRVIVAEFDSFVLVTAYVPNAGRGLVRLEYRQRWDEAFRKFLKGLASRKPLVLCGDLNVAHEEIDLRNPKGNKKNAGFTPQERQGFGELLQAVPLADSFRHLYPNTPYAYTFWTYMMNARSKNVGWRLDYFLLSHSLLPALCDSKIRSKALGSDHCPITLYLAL
Sequence of Alpha-galactosidase A (Homo sapiens) (P06280 whole entry, looked up): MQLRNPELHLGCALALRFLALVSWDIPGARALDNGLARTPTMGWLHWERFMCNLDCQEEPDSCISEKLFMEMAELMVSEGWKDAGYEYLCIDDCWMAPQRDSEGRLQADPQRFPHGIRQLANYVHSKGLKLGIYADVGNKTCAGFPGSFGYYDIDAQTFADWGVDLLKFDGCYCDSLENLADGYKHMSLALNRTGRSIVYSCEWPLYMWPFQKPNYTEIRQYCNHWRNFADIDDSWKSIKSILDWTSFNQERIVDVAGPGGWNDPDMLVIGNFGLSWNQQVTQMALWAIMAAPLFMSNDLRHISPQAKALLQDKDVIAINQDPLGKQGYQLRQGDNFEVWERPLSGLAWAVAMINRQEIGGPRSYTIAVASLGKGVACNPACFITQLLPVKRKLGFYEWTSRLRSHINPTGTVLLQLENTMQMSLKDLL

Row | SMILES | activity change, negative = inhibition ([1]; at 57.5 µM (top of the series)) | max response [1, 10] | max response [1, 11] | Potency [2] | Potency [3] | Potency [4] | Potency [5] | Potency [6] | Potency [7] | activity change, negative = inhibition ([1]; at 25.7 µM (top of the series)) | outcome [8] | outcome [9]
1 | C[C@H]1O[C@@H](n2cc(F)c(=O)[nH]c2=O)[C@H](O)[C@@H]1O | -0.32% (inactive) | 40.7% | 39.7% | inactive | inactive | inactive | inactive | inactive | inactive | – | – | –
2 | Cn1cc[nH]c1=S | 4.03% (inactive) | -10.4% and 8.98% | -9.93% and 13% | – | – | – | – | – | – | -0.635% (inactive) | – | –
3 | CN(C)CCCN1c2ccccc2CCc2ccccc21 | -1.66% (inactive) and 1.56% (inactive) | -3.16% and 7.78% and 14.5% | -7.45% and 10.3% and 14.3% | inactive | inactive | – | – | – | – | -3.67% (inactive) | inactive | inactive
4 | CCCCOc1cc(C(=O)OCCN(CC)CC)ccc1N | – | -13.7% | -14% | – | – | – | – | – | – | -1.04% (inactive) | – | –
5 | CNCCCC1c2ccccc2C=Cc2ccccc21 | 0.497% (inactive) | -11.5% and -13.6% | -15.9% | inactive | inactive | – | 5.62 µM (active) | 10 µM (active) | 10 µM (active) | -5.19% (inactive) | inactive | inactive
6 | CN(C)CCCN1c2ccccc2Sc2ccc(Cl)cc21 | 10.9% (inactive) | -15.1% and 7.95% | -17.6% and 24.6% | inactive | inactive | – | 4.47 µM (active) | 11.2 µM (active) | 4.47 µM (active) | -3.35% (inactive) | inactive | inactive
7 | CC(COc1ccccc1)NC(C)C(O)c1ccc(O)cc1 (configuration not stated) | 4.19% (inactive) | 1.34% | 8.74% | – | – | – | – | – | – | – | – | –
8 | CN(C)CCN(Cc1ccccc1)c1ccccn1 | 1.48% (inactive) | 12.3% | 16.2% | – | – | – | – | – | – | – | – | –
9 | OCCN1CCN(CCCN2c3ccccc3Sc3ccc(Cl)cc32)CC1 | 2.76% (inactive) | -14.4% and -12.4% | -12.9% and -6.81% | inactive | inactive | – | 3.55 µM (active) | 4.47 µM (active) | 2.82 µM (active) | -1.31% (inactive) | inactive | inactive
10 | COc1ccc2c(c1)C(=O)N(CCc1ccc(S(=O)(=O)NC(=O)NC3CCCCC3)cc1)C(=O)C2(C)C | – | -22.2% | -23.3% | – | – | – | – | – | – | -1.13% (inactive) | – | –
11 | C[C@](N)(Cc1ccc(O)cc1)C(=O)O | 2.05% (inactive) | 7.9% | 13.3% | inactive | inactive | inactive | inactive | inactive | inactive | – | – | –
12 | c1ccc2c(CC3=NCCN3)cccc2c1 | 4.27% (inactive) | -14.5% and 1.91% | -13.5% and 9.6% | – | – | – | – | – | – | -0.324% (inactive) | – | –
13 | Cc1ccc(C(C)C)cc2c(C)ccc1-2 | 7.53% (inactive) | 18.3% | 26.1% | – | – | – | – | – | – | – | – | –
